From PubChem BioAssay (NCI) come the findings set out here.

SMILES strings stand for the structures. Compounds without any hit were thinned out: in the full panel of roughly 83,000, 20% have a hit.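 In brief: 96-well plates, 48 h treatment, single concentration, percent growth endpoint.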 Unmarked numbers belong to inactive results. Active and inactive are the calls of the source. Rule for the calls: active = growth percent below 10; inactive = the rest.

Test systems include SR leukemia; RPMI-8226 leukemia; OVCAR-8 ovarian; OVCAR-5 ovarian; OVCAR-4 ovarian; SK-OV-3 ovarian; IGROV1 ovarian; OVCAR-3 ovarian; HS 578T breast; NCI/ADR-RES ovarian.
What all share (assay): NCI-60 one-dose screen, 48 h (100 = growth as untreated, 0 = no growth, -100 = all killed)
What all share (settings): 10 µM unless noted

As to `O=C(C[C@]1(O)C(=O)Nc2ccc(Br)cc21)c1ccco1`, the growth is 97.9% with SR leukemia; 100% with RPMI-8226 leukemia; 98.2% in the test on OVCAR-8 ovarian; 106% with OVCAR-5 ovarian; 104% in the test with OVCAR-4 ovarian; 95.2% in the test on SK-OV-3 ovarian. Further, the growth in the test with IGROV1 ovarian was 92.7%; with OVCAR-3 ovarian it was 102%; in the test on HS 578T breast, 102%; in the test with NCI/ADR-RES ovarian it was 100%.
Regarding `Cc1cc(N2CCN(CC(=O)Nc3ccc4c(ccn4Cc4ccccc4)c3)CC2)nc(N2CCOCC2)n1`, the growth was 107% in the test with SR leukemia; 67% in the test on RPMI-8226 leukemia; 68.2% in the test on OVCAR-8 ovarian; 97.9% in the test with OVCAR-5 ovarian; 84.4% with OVCAR-4 ovarian; 81.9% in the test with SK-OV-3 ovarian. The growth is 76.8% with IGROV1 ovarian, 89.3% in the test on OVCAR-3 ovarian, 82.8% in the test with HS 578T breast and 79.4% in the test with NCI/ADR-RES ovarian.
For `O=C(O)CC(C(=O)O)/C(=C\c1ccccc1)c1ccccc1` (stereo not given), the growth was 105% with SR leukemia; 102% in the test on RPMI-8226 leukemia; 100% in the test with OVCAR-8 ovarian; 104% in the test with OVCAR-5 ovarian; 107% in the test with OVCAR-4 ovarian; 97.4% in the test with SK-OV-3 ovarian. Moreover, the growth is 120% with IGROV1 ovarian, 113% in the test with OVCAR-3 ovarian, 105% with HS 578T breast and 110% in the test with NCI/ADR-RES ovarian.
For the molecule `C=C1C(=O)O[C@H]2[C@H]1CC/C(COC(=O)C(=O)c1c[nH]c3ccc(Cl)cc13)=C\CC[C@@]1(C)O[C@@H]21`, the growth was 1.13% (active) in the test on SR leukemia; -39.1% (active) in the test on RPMI-8226 leukemia; -30.3% (active) in the test with OVCAR-8 ovarian; -36.6% (active) in the test with OVCAR-5 ovarian; -89.3% (active) in the test on OVCAR-4 ovarian; 26.2% in the test on SK-OV-3 ovarian. For the same molecule, the growth in the test with IGROV1 ovarian was -81% (active); in the test on OVCAR-3 ovarian, -95% (active); in the test on HS 578T breast, -14.2% (active); with NCI/ADR-RES ovarian it was -20% (active).
For the molecule `O=C1Nc2ccc(Cl)cc2/C1=C/c1ccc[nH]1`, the growth in the test with SR leukemia is 50.4%; in the test on RPMI-8226 leukemia, 101%; in the test with OVCAR-8 ovarian, 102%; in the test on OVCAR-5 ovarian it was 83.7%; in the test on OVCAR-4 ovarian, 44.3%; with SK-OV-3 ovarian, 117%. For the same molecule, the growth was 58.2% in the test with IGROV1 ovarian, 90.5% in the test on OVCAR-3 ovarian, 114% in the test on HS 578T breast and 112% in the test with NCI/ADR-RES ovarian.
Regarding `CC1(C)CC[C@]23CC[C@]4(C)[C@H](CC[C@@H]5[C@@]6(C)CCNCC(C)(C)[C@@H]6CC[C@]54C)[C@H]2[C@H]1OC3`, the growth is 4.33% (active) in the test on SR leukemia; 29.7% in the test with RPMI-8226 leukemia; 97.4% with OVCAR-8 ovarian; 106% with OVCAR-5 ovarian; 99.8% in the test on OVCAR-4 ovarian; 96.5% in the test on SK-OV-3 ovarian. The growth was 107% in the test with IGROV1 ovarian, 98.5% with OVCAR-3 ovarian, 104% in the test with HS 578T breast and 104% in the test with NCI/ADR-RES ovarian.
As for `Cc1ccc(Cc2cnc(NC(=O)/C=C/c3ccc(C)o3)s2)cc1`, the growth in the test on SR leukemia was 16.2%; in the test with RPMI-8226 leukemia it was 26.8%; in the test on OVCAR-8 ovarian, 62%; in the test on OVCAR-5 ovarian, 60.3%; with OVCAR-4 ovarian, 73.4%; with SK-OV-3 ovarian, 42.9%. The growth in the test with IGROV1 ovarian is 42.2%; in the test on OVCAR-3 ovarian, -8.25% (active); with HS 578T breast, 30.7%; in the test on NCI/ADR-RES ovarian, 33.9%.
As for `CN(C)/C(N)=N/N=C(\c1ccccc1)c1ccccn1`, the growth in the test with SR leukemia is 85.5%; in the test on RPMI-8226 leukemia, 92.1%; with OVCAR-8 ovarian, 103%; in the test with OVCAR-5 ovarian, 102%; in the test with OVCAR-4 ovarian, 86.6%; in the test with SK-OV-3 ovarian, 113%. For the same molecule, the growth in the test with IGROV1 ovarian is 93.7%; with OVCAR-3 ovarian, 93.7%; in the test on HS 578T breast it was 97.8%; in the test on NCI/ADR-RES ovarian it was 98.3%.
As for `ClCCn1cnc2c(SCc3ccccc3)ncnc21`, the growth is 43.6% in the test with SR leukemia; 50.9% in the test with RPMI-8226 leukemia; 41.8% in the test with OVCAR-8 ovarian; 101% with OVCAR-5 ovarian; 81.8% in the test on OVCAR-4 ovarian; 62.5% with SK-OV-3 ovarian. In addition, the growth is 133% with IGROV1 ovarian, 73.4% in the test on OVCAR-3 ovarian, 62.8% in the test on HS 578T breast and 57.1% in the test on NCI/ADR-RES ovarian.
Consider `O=C(N/N=C/c1ccc(Cl)cc1)c1ccc(NC(=O)c2ccccn2)cc1`, for which the growth is 43.3% in the test on SR leukemia; 62.1% in the test on RPMI-8226 leukemia; 46.1% in the test with OVCAR-8 ovarian; 67.6% in the test with OVCAR-5 ovarian; -77.6% (active) in the test with OVCAR-4 ovarian; 53.9% with SK-OV-3 ovarian. The growth is 30.9% in the test with IGROV1 ovarian, 0.827% (active) with OVCAR-3 ovarian, 53.9% in the test on HS 578T breast and 53.2% with NCI/ADR-RES ovarian.
Take `COc1cc2c(c(OC)c1OC)C(=O)CC(c1cccc(C(=O)Nc3ccc(C#N)cc3)c1)O2` (stereo not given): the growth is 41.2% in the test with SR leukemia; 29.7% in the test on RPMI-8226 leukemia; 42.9% in the test on OVCAR-8 ovarian; 102% in the test on OVCAR-5 ovarian; 55.2% in the test on OVCAR-4 ovarian; 104% with SK-OV-3 ovarian. For the same molecule, the growth with IGROV1 ovarian is 88.5%; in the test on OVCAR-3 ovarian, 74.5%; in the test on HS 578T breast, 92.4%; in the test on NCI/ADR-RES ovarian, 52.4%.
`COc1ccc2c(c1)c(-c1nc(-c3ccc4ccccc4c3)cs1)cn2C`: the growth is 49.9% in the test on SR leukemia; 102% in the test on RPMI-8226 leukemia; 95.3% with OVCAR-8 ovarian; 91.6% with OVCAR-5 ovarian; 94.3% with OVCAR-4 ovarian; 93% in the test with SK-OV-3 ovarian. For the same molecule, the growth with IGROV1 ovarian was 85.9%; in the test with OVCAR-3 ovarian it was 96.2%; in the test on HS 578T breast it was 97%; with NCI/ADR-RES ovarian, 98%.
Turning to `O=C(NCCNC(c1ccccc1)C(NCCNC(=O)c1ccccc1)c1ccccc1)c1ccccc1` (stereo not given), the growth with SR leukemia was 50.2%; with RPMI-8226 leukemia, 90.1%; in the test with OVCAR-8 ovarian it was 78.9%; with OVCAR-5 ovarian, 83.8%; in the test on OVCAR-4 ovarian, 91.3%; in the test on SK-OV-3 ovarian it was 99.9%. Besides, the growth was 82.4% in the test on IGROV1 ovarian, 116% in the test on OVCAR-3 ovarian, 115% in the test with HS 578T breast and 76.6% in the test with NCI/ADR-RES ovarian.
